Experiment [1] in a line: yeast TOR pathway RPL19A-GFP modulators, primary screen, cell-based, S. cerevisiae, multiplex flow cytometry (AID 1862; in the data active = percent of DMSO control GFP below about 86%;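 note: lower values mimic rapamycin by blocking the RPL19A rise seen in DMSO cells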). Conditions: S. cerevisiae RPL19A-GFP strain, flow cytometry fluorescence, 3 h; at 10 µM; stronger effect = lower value. Background: Flow cytometry measures light scatter and fluorescence of single cells or particles in a stream.
The nature of experiment [2]: modulators of MEP2-GFP levels in yeast, primary screen, S. cerevisiae, multiplex flow cytometry (AID 1867;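 active = GFP response, as percent of the DMSO control, above the screen-wide mean plus 3 SD, about 139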;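 note: median GFP channel fluorescence of barcode-gated MEP2-GFP cells measured by flow cytometry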). Conditions: S. cerevisiae MEP2-GFP strain, 3 h, at 10 µM, stronger effect = higher value, 100% means same as DMSO wells.
The nature of experiment [3]: modulators of CIT2-GFP expression in yeast, primary screen, S. cerevisiae, GFP fusion, multiplex flow cytometry (AID 1870).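 Note: barcoded CIT2-GFP strain pooled with four other GFP strains with rapamycin as positive control; median GFP fluorescence per well over plate mean of DMSO wells so 100% = DMSO.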 As to conditions: 3 h, at 10 µM, stronger effect = higher value.
Experiment [4] is described as follows: modulators of LAP4-GFP expression in yeast, primary screen, S. cerevisiae, multiplex flow cytometry (AID 1873;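 active = GFP signal, as percent of the solvent control, above the screen mean plus 3 SD, about 149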). Conditions: 3 h, at 10 µM, stronger effect = higher value.
Experiment [5] in a line: modulators of AGP1-GFP expression in yeast TOR pathway, primary screen, cell-based, multiplex flow cytometry, S. cerevisiae (AID 1887;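 active = GFP signal above the screen-wide mean plus 3 SD, that is over about 124.5% of the solvent control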;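 note: AGP1-GFP fusion strain of S. cerevisiae within a five-strain barcoded multiplex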). Conditions: 3 h, at 10 µM, stronger effect = higher value.
A short description of experiment [6]: inhibitors of CD8+ T cell-vesicle binding, pilot screen, LFA-1/ICAM-1 modulator project, MLPCN validation set, flow cytometry (AID 2523;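 active = response below a set limit, under 55% cells CD8-positive and vesicle-bound, and CD8 cells' 90th-percentile brightness under 279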;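 for vesicle binding response: mean PE anti-B7-1 fluorescence of CD8+ cells relative to row control; 100% = QL9-loaded vesicles with DMSO vehicle in the same plate row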). As to conditions: 2C mouse CD8+ T cells, at 7 µM, stronger effect = lower value; double positive events: measured here: CD8+/vesicle+ event percentage.
Experiment [7] deals with Integrin beta-1 (Homo sapiens) + Integrin alpha-4 (Homo sapiens) (UniProt P13612+P05556). The experiment can be described thus: inhibition of HUTS-21 binding to VLA-4, pilot screen, VLA-4 allosteric modulator project, U937 cells, HUTS-21 mAb, flow cytometry, validation set (AID 2674;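 active = inhibition above 50%, about 3 SD of the validation set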;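 note: antibody binding induced by the VLA-4 ligand LDV present at three times its Kd; 0% = LDV ligand with antibody and no compound and 100% = antibody without LDV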). Conditions: HUTS-21 LIBS mAb binding, at 6.7 µM, stronger effect = higher value, binding induced by LDV ligand.

Experiment [8] is described as follows: superoxide lowering in aged yeast cells, pilot screen, validation compound set (AID 2706;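 active = superoxide response below 65% of plate, a cut near 3 SD across the whole screen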;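 note: yeast exposed to compound for one week at 30 degrees C before staining; 100% = mean of all compound wells on the same plate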). Conditions: S. cerevisiae aging, superoxide DHE fluorescence; at 10 µM; stronger effect = lower value.
Experiment [9] addresses Beta-adrenergic receptor kinase 1 (Homo sapiens) (UniProt P25098). Nature of the experiment: GRK2 binders displacing RNA aptamer, biochemical, validation, human GRK2, bead flow cytometry (AID 488806;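 active = aptamer binding inhibition above 30%, about 3 SD of noise from non-fluorescent compounds; inactive = inhibition at or below 30%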). Conditions: bead-bound GRK2, FAM-aptamer displacement, at 10 µM, stronger effect = higher value.
Experiment [10] concerns the target Beta-2 adrenergic receptor (Homo sapiens) (UniProt P07550). Nature of the experiment: beta2AR agonists driving receptor internalization, pilot screen, cell-based, FAP fluorogen, flow cytometry, validation set (AID 504459;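 active = percent response above 42, roughly 3 SD of non-fluorescent test compounds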;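 note: agonist-driven loss of surface beta2AR via internalization measured by FAP dye flow cytometry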). As to conditions: Am2.2-beta2AR cells, FAP surface receptor flow cytometry; at 10 µM; stronger effect = higher value.
In experiment [11] the target is AP-2 complex subunit beta (Homo sapiens) (UniProt P63010). Nature of the experiment: inhibitors of arrestin peptide binding to AP2, pilot screen, biochemical, validation set, GST-AP2 beads, flow cytometry (AID 504541;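 active = inhibition above 54%, about 3 SD of non-fluorescent compounds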;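 note: AP2 carries R879A mutation and is captured from E. coli lysate; bead-bound FITC arrestin peptide fluorescence measuring arrestin peptide binding to AP2; 0% = DMSO wells and 100% = excess unlabeled arrestin peptide control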). As to conditions: FITC arrestin peptide, at 10 µM, stronger effect = higher value, AP2 beta2 appendage fragment, R879A mutant.
Experiment [12] can be described thus: yeast V-ATPase proton transport modulators, S. cerevisiae, pHLuorin, HTS validation (AID 504600; in the data active = response above about 15%;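 note: plate controls were DMSO for no effect and reference compound for full effect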). As to conditions: S. cerevisiae pHLuorin cytosolic pH, at 10 µM, stronger effect = higher value.
The test system of experiment [13] is anti-desmoglein-3 scFv antibody binding to human DSG3. Nature of the experiment: inhibitors of anti-DSG3 scFv binding to DSG3, pilot screen, biochemical, validation compound set, bead-based, flow cytometry (AID 588368;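 active = binding below the plate cutoff, the plate median minus 3 SD, with a reading above zero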;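 note: signal is the median channel fluorescence of bead-bound GFP antibody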). As to conditions: Protein G beads, DSG3-Fc, scFv-GFP binding, at 10 µM, stronger effect = lower value.
A short description of experiment [14]: inhibitors of fungal efflux pumps CDR1, CDR2, MDR1, pilot screen, validation compound set, multiplex, phenotypic (AID 588506;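 active = efflux inhibition above 0.42, the validation set average plus 4 SD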;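 note: Nile Red retained in cells so higher fluorescence means more efflux inhibition; 0 = negative control wells and 1 = enniatin B 25 µM full block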). Conditions: S. cerevisiae pump-expressing triplex, Nile Red efflux flow cytometry; at 10 µM; stronger effect = higher value; the pumps come from Candida albicans.
Experiment [15] has as its target ATP-binding cassette sub-family B member 6 (Homo sapiens) (UniProt Q9NP58). The experiment can be described thus: ABCB6 transporter inhibitors, pilot screen, K562-ABCB6 cells, flow cytometry, validation set (AID 588550;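 active = inhibition above the screen-wide mean plus 3 SD, about 51%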;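 note: 0% = DMSO wells and 100% = benzethonium chloride 70 µM positive control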). Conditions: K562-ABCB6 porphyrin accumulation, 1 h, at 10 µM, stronger effect = higher value.
Experiment [16] can be described thus: promoters of myeloid differentiation in arrested cells, primary screen, cell-based, GFP/MAC1 double positive, flow cytometry, validation set (AID 588685;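 active = differentiation response of at least 50%, scaled between solvent and reference control, from cells with both markers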;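 note: compound exposure lasts four days before antibody staining and flow analysis; 0% = DMSO wells and 100% = 5 µM fulvestrant positive control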). As to conditions: ER-HoxA9 marrow cells, stronger effect = higher value, normalized: vehicle 0, fulvestrant 100.

Inconclusive results are not listed. Active and inactive are the calls of the source.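 Rule for the calls, unless noted: active = percent response above a set limit, the screen-wide mean plus 3 SD (cut at about 130% in these data); inactive = the rest.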

As usually defined, the inhibition is the change of the read-out against control, counted positive when it falls.

Sequence of Beta-2 adrenergic receptor (Homo sapiens) (P07550 whole entry, looked up): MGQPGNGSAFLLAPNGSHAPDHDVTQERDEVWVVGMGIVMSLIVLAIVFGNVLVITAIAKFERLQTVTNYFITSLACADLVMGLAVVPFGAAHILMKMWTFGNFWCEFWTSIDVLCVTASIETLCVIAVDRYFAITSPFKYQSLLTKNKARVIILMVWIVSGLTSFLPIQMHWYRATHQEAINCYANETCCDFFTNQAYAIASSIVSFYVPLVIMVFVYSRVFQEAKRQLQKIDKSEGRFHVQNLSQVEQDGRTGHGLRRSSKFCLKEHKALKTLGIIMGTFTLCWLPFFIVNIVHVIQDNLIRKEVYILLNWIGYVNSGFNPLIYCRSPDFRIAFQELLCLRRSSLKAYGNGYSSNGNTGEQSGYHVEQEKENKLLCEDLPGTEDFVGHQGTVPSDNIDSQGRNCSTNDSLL
Sequence of AP-2 complex subunit beta (Homo sapiens) (P63010 whole entry, looked up, the tested form may be a part, one chain of several): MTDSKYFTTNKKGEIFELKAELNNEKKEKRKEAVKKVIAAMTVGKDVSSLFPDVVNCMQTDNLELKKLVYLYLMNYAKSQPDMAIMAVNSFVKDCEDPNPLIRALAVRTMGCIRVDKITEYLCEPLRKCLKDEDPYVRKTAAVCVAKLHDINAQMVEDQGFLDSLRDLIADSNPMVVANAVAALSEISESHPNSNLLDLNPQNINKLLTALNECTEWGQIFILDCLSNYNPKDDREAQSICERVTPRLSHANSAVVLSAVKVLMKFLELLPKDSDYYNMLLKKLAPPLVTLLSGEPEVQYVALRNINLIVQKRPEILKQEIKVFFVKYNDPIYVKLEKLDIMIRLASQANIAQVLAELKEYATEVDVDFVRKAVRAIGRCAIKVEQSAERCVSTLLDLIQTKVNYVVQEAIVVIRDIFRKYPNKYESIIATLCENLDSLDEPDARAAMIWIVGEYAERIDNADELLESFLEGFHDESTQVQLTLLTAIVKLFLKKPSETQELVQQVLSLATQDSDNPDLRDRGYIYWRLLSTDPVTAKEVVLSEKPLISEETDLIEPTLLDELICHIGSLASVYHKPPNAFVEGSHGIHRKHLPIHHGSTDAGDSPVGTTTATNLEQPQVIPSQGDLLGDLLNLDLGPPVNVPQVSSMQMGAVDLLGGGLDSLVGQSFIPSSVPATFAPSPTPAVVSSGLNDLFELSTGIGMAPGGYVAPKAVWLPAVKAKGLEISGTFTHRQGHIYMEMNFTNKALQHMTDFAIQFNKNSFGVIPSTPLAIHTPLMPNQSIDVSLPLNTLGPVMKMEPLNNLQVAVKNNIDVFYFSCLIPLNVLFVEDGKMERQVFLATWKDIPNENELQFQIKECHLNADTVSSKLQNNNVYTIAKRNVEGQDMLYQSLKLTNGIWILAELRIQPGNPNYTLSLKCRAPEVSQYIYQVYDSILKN
Sequence of Beta-adrenergic receptor kinase 1 (Homo sapiens) (P25098 whole entry, looked up): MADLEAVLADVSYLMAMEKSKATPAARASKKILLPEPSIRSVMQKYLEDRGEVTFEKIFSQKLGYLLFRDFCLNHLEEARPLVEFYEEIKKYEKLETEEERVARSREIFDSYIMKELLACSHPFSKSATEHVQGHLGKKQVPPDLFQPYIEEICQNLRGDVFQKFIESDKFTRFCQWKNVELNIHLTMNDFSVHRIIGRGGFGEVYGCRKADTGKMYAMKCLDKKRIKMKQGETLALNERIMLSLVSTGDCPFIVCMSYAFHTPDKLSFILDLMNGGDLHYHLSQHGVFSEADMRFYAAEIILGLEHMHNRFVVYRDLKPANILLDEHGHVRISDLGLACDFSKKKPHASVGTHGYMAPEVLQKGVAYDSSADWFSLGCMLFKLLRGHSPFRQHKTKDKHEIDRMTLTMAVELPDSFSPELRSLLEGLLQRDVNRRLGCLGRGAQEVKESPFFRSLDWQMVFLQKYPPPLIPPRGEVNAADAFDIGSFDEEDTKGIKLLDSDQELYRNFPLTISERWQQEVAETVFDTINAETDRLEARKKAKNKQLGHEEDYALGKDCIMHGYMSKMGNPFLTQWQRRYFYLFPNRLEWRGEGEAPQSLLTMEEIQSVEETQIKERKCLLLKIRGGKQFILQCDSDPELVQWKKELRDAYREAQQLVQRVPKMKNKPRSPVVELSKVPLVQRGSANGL
Sequence of Integrin beta-1 (Homo sapiens) + Integrin alpha-4 (Homo sapiens) (P05556 whole entry, looked up): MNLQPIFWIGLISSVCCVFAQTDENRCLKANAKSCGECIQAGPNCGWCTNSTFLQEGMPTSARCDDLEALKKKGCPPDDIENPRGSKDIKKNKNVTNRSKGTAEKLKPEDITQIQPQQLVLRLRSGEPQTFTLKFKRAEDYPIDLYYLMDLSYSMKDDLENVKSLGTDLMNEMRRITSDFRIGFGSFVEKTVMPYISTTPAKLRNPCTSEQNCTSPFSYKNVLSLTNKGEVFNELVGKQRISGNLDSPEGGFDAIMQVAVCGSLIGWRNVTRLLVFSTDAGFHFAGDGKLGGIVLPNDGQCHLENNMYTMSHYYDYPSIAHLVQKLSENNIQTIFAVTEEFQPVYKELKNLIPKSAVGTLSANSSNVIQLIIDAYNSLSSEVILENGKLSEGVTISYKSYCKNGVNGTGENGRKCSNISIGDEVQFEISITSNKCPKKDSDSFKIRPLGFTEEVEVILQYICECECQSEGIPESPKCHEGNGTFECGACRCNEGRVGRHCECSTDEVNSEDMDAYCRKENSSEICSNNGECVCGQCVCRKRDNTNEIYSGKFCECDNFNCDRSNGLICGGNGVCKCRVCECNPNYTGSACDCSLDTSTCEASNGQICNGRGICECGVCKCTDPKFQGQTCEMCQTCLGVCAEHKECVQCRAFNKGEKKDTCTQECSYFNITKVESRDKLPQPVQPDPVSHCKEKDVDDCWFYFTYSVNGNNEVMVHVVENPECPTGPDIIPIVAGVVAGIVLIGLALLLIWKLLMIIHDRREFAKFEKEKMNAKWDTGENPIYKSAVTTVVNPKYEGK
Sequence of Integrin beta-1 (Homo sapiens) + Integrin alpha-4 (Homo sapiens) (P13612 whole entry, looked up): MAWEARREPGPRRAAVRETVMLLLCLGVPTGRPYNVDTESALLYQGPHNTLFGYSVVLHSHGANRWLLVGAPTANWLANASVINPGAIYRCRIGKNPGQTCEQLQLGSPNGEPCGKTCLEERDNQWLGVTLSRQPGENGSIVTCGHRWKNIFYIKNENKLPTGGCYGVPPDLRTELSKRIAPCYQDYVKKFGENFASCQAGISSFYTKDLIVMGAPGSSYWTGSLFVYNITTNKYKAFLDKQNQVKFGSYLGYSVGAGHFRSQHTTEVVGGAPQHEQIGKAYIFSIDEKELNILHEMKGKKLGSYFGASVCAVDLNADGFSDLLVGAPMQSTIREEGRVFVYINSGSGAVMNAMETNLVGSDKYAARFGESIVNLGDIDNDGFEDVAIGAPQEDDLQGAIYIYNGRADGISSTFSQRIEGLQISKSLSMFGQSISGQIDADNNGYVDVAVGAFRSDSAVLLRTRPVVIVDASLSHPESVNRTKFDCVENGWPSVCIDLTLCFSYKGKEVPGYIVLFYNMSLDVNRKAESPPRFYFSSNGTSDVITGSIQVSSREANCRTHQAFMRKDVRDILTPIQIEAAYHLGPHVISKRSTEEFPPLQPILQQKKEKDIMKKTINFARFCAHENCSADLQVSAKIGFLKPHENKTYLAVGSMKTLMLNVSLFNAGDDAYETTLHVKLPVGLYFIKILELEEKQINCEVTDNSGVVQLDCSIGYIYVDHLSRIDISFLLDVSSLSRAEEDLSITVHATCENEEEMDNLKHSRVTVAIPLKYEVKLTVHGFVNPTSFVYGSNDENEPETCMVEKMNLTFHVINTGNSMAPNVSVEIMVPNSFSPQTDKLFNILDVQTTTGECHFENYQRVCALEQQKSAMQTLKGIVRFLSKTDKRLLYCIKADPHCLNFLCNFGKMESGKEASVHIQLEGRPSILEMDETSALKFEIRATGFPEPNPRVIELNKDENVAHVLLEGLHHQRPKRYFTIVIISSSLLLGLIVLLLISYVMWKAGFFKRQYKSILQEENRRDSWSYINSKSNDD
Sequence of ATP-binding cassette sub-family B member 6 (Homo sapiens) (Q9NP58 whole entry, looked up): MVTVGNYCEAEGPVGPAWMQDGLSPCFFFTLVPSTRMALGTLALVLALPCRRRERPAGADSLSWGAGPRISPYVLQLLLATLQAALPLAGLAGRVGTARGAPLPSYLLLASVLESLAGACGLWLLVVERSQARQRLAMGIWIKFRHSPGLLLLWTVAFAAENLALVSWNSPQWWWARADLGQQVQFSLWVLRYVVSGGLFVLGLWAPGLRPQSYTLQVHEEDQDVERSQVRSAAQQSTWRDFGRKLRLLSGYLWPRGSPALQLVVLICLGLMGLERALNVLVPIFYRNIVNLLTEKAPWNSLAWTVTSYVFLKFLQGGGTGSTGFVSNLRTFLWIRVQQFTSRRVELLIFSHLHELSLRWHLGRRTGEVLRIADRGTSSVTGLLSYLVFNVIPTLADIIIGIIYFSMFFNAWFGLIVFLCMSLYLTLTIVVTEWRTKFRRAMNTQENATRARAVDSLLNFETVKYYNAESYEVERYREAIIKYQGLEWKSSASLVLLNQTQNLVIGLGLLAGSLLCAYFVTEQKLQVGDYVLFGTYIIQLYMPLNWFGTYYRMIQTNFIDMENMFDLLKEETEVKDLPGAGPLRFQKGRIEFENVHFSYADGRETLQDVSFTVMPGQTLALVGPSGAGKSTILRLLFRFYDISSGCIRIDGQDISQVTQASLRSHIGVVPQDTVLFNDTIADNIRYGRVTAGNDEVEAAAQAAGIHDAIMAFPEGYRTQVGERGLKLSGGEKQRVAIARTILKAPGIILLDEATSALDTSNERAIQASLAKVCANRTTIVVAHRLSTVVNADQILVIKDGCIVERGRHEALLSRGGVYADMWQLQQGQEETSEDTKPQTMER

With `CC(C)CC(NC(=O)c1cccc(Cl)c1)C(=O)O` (stereo not drawn), in experiment [1], the percent of DMSO control GFP was 94.6% (inactive). The GFP response vs DMSO in experiment [2] was 102% (inactive); in experiment [4] it was 129% (inactive). Moreover, the percent response of DMSO control in experiment [3] is 94.8% (inactive). Also, the GFP response, % of DMSO in experiment [5] is 101% (inactive). In [6], this molecule gave a double positive events of 60.5%. Besides, the vesicle binding response in experiment [6] was 207% (inactive). In addition, the inhibition in experiment [7] was -7.25% (inactive); in experiment [11], 14.1% (inactive); in [15], 2% (inactive). For the same molecule, in [8], the superoxide response (% of plate) is 113% (inactive). Further, in experiment [9], the aptamer binding inhibition was 0% (inactive). For the same molecule, the response in experiment [10] was -14.8% (inactive); in [12] it was 1.45% (inactive). In addition, the binding (% of control) in [13] was 98% (inactive). Moreover, in experiment [14], the efflux inhibition (fraction of control) was -0.13 (inactive). For the same molecule, in [16], the differentiation response was -5.6% (inactive).
Turning to `CCc1cc(=O)oc2cc(OCc3nn[nH]n3)ccc12`, in [1], the percent of DMSO control GFP was 102% (inactive). Moreover, the results for the GFP response vs DMSO in [2] and in experiment [4] were 100% (inactive) and 96% (inactive), respectively. In addition, the percent response of DMSO control in experiment [3] was 96.6% (inactive). For the same molecule, the GFP response, % of DMSO in [5] was 100% (inactive). The molecule also registered a double positive events in experiment [6] of 65.5%. For the same molecule, the vesicle binding response in [6] was 174% (inactive). The inhibition in experiment [7] is -10.8% (inactive); in [11], 9.23% (inactive); in [15], 14% (inactive). Further, in experiment [8], the superoxide response (% of plate) was 106% (inactive). The aptamer binding inhibition in experiment [9] was 5% (inactive). Further, the response in [10] is -3.63% (inactive); in experiment [12], -0.49% (inactive). For the same molecule, the binding (% of control) in experiment [13] is 103% (inactive). In addition, the efflux inhibition (fraction of control) in [14] was 0.02 (inactive). Also, the differentiation response in experiment [16] was 0.24% (inactive).
`CCCn1c(=O)c2[nH]c(C3CCCC3)nc2n(CCC)c1=O`: in experiment [1], the percent of DMSO control GFP was 92.6% (inactive). For the same molecule, the results for the GFP response vs DMSO in experiment [2] and in experiment [4] were 137% (inactive) and 82.5% (inactive), respectively. Also, the percent response of DMSO control in [3] is 102% (inactive). Further, the GFP response, % of DMSO in [5] was 88.7% (inactive). In experiment [6], this molecule had a double positive events of 62.8%. In addition, in experiment [6], the vesicle binding response was 193% (inactive). Further, the inhibition in experiment [7] is 0.64% (inactive); in experiment [11], -0.16% (inactive); in [15], 7% (inactive). Moreover, the superoxide response (% of plate) in [8] is 93.3% (inactive). Also, the aptamer binding inhibition in [9] is 4% (inactive). For the same molecule, the response was -5.24% (inactive) in experiment [10] and -6.35% (inactive) in experiment [12]. Also, in experiment [13], the binding (% of control) was 102% (inactive). The efflux inhibition (fraction of control) in experiment [14] is -0.13 (inactive). In experiment [16], the differentiation response is 2.46% (inactive).
For `Cc1ccc2c(c1)C(CCN)C(=O)N2Cc1ccccc1` (stereo not drawn), in [1], the percent of DMSO control GFP was 102% (inactive). In addition, the figures for the GFP response vs DMSO in experiment [2] and in experiment [4] were 104% (inactive) and 96% (inactive), respectively. Further, the percent response of DMSO control in experiment [3] is 109% (inactive). The GFP response, % of DMSO in experiment [5] was 101% (inactive). The double positive events in experiment [6] turned out to be 66.6%. Further, the vesicle binding response in experiment [6] is 234% (inactive). The inhibition is -6.68% (inactive) in [7], 8.79% (inactive) in [11] and 1% (inactive) in experiment [15]. The superoxide response (% of plate) in [8] was 106% (inactive). Moreover, in experiment [9], the aptamer binding inhibition was -4% (inactive). The figures for the response in [10] and in [12] were -2.03% (inactive) and 0.57% (inactive), respectively. Moreover, in [13], the binding (% of control) is 94.5% (inactive). Besides, the efflux inhibition (fraction of control) in [14] was -0.14 (inactive). The differentiation response in experiment [16] is -2.69% (inactive).

The values are drawn from PubChem BioAssay.
